# From PubChem BioAssay (Tox21)
# Where “and” joins values, the source holds several entries; their conditions need not be identical. Identical values can stand only once. Inconclusive results are not listed. Entries that show only a call come without a potency. Some structures have more than one record in an assay (separate samples or runs), and their calls can disagree. Calls of active or inactive are those of the source. Unless noted, calls follow the shape of the dose curve; as a rule, active = well fitted curve in the direction sought with a large enough effect in the repeat runs; inconclusive = weak or mixed curves; inactive = no such curve, though single readings can be large; an effect the other way counts as inactive or inconclusive.
# Experiments:
# [1] = qHTS assay to identify small molecule agonists of H2AX - cell viability counter screen (AID 1224847; calls by dose curve;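 also: wild-type CHO-K1 cells; top concentration of the series differs between compounds; nearly all actives have a fitted effect of over 30% in size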)
# Procedure, shortened: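 CHO-K1 wt, 1000 cells/well, o/n 37C; cpds 15 conc, 3 h 37C, 0.76% DMSO; CellTiter-Glo, 30 min RT, luminescence.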
# [2] = qHTS RealTime-Glo MT Cell Viability Assay in HepG2 cells - 24 hour (AID 1224867); also: nearly all actives have a fitted effect of over 50% in size
# Procedure, shortened: (§1)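 Compound treatment began 5 h after plating HepG2 cells (600/well) with NanoLuc luciferase and prosubstrate. Plates stayed at 37 C for 40 h; luminescence was captured at six time points, 0 h through 40 h.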
# [3] = qHTS RealTime-Glo MT Cell Viability Assay in HEK293 cells - 32 hour (AID 1224868); also: top concentration of the series differs between compounds; nearly all actives have a fitted effect of over 50% in size
# Procedure, shortened: (§2)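 Quantitative high-throughput screen of the Tox21 10K library in HEK293: cells and RealTime-Glo reagents plated together, compound added at 5 h, luminescence monitored through 40 h at 37 C.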
# [4] = A CellTox Green Cytotoxicity Assay to monitor cytotoxicity in HEK293 cells - 0 hour (AID 1224869); also: nearly all actives have a fitted effect of over 50% in size
# Procedure, shortened: (§3)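 Read-out: fluorescence of a cell-impermeant cyanine dye staining DNA of dead cells, proportional to cytotoxicity. HEK293, 600 cells/well with reagent, compound (23 nL DMSO) added after 5 h; reads at 0, 8, 16, 24, 32, 40 h.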
# [5] = qHTS RealTime-Glo MT Cell Viability Assay in HepG2 cells - 40 hour (AID 1224870); also: nearly all actives have a fitted effect of over 50% in size
# Procedure, shortened: (§4)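 HepG2 cells (600/well) mixed with RealTime-Glo MT reagent, settled 5 h at 37 C/5% CO2 before compound addition. Nonlytic NanoLuc luminescence from viable-cell prosubstrate reduction read repeatedly during 40 h treatment at 37 C.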
# [6] = A CellTox Green Cytotoxicity Assay to monitor cytotoxicity in HEK293 cells - 40 hour (AID 1224871); also: nearly all actives have a fitted effect of over 45% in size
# Procedure, shortened: as §3
# [7] = qHTS RealTime-Glo MT Cell Viability Assay in HEK293 cells - 16 hour (AID 1224872)
# Procedure, shortened: as §2
# [8] = qHTS RealTime-Glo MT Cell Viability Assay in HepG2 cells - 8 hour (AID 1224873); also: nearly all actives have a fitted effect of over 55% in size
# Procedure, shortened: as §4
# [9] = qHTS RealTime-Glo MT Cell Viability Assay in HEK293 cells - 40 hour (AID 1224874); details: RealTime-Glo luminescence; max response: stronger effect = lower value; also: nearly all actives have a fitted effect of over 50% in size
# Procedure, shortened: (§5)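 Luminescence readout at each listed time point; HEK293, 600 cells/well, RealTime-Glo MT reagent added with cells; compounds pinned (23 nL in DMSO) after 5 h at 37 C; continuous culture at 37 C.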
# [10] = A CellTox Green Cytotoxicity Assay to monitor cytotoxicity in HEK293 cells - 24 hour (AID 1224875); also: nearly all actives have a fitted effect of over 45% in size
# Procedure, shortened: as §3
# [11] = A CellTox Green Cytotoxicity Assay to monitor cytotoxicity in HepG2 cells - 16 hour (AID 1224876); also: nearly all actives have a fitted effect of over 45% in size
# Procedure, shortened: (§6)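 HepG2, 600 cells/well premixed w/ CellTox Green; 5 h settle, 37 C/5% CO2; pintool cpd add (DMSO); 37 C, 40 h; fluorescence read at 0, 8, 16, 24, 32, 40 h.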
# [12] = qHTS RealTime-Glo MT Cell Viability Assay in HepG2 cells - 32 hour (AID 1224877); also: nearly all actives have a fitted effect of over 55% in size
# Procedure, shortened: as §1
# [13] = A CellTox Green Cytotoxicity Assay to monitor cytotoxicity in HepG2 cells - 24 hour (AID 1224878); also: nearly all actives have a fitted effect of over 45% in size
# Procedure, shortened: as §6
# [14] = A CellTox Green Cytotoxicity Assay to monitor cytotoxicity in HepG2 cells - 40 hour (AID 1224879); also: nearly all actives have a fitted effect of over 40% in size
# Procedure, shortened: as §6
# [15] = qHTS RealTime-Glo MT Cell Viability Assay in HEK293 cells - 0 hour (AID 1224880)
# Procedure, shortened: as §5
# [16] = A CellTox Green Cytotoxicity Assay to monitor cytotoxicity in HEK293 cells - 32 hour (AID 1224881); also: nearly all actives have a fitted effect of over 40% in size
# Procedure, shortened: as §3
# [17] = A CellTox Green Cytotoxicity Assay to monitor cytotoxicity in HepG2 cells - 0 hour (AID 1224882); also: nearly all actives have a fitted effect of over 35% in size
# Procedure, shortened: as §6
# [18] = A CellTox Green Cytotoxicity Assay to monitor cytotoxicity in HepG2 cells - 32 hour (AID 1224883); also: nearly all actives have a fitted effect of over 50% in size
# Procedure, shortened: as §6
# [19] = qHTS assay to identify small molecule antagonists of the estrogen related receptor (ERR) signaling pathway from Tox21 library (AID 1224848); also: nearly all actives have a fitted effect of over 50% in size
# Procedure, shortened: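 Compounds dissolved in DMSO are pin-transferred onto ERR reporter cells (2,000 per well) that have settled for 6 h at 37 C. Plates then incubate 18 h at 37 C before ONE-Glo luciferase reagent and a luminescence read 30 min later.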
# [20] = qHTS assay to identify small molecule agonists of the estrogen related receptor (ERR) signaling pathway from Tox21 library (AID 1224849; calls by dose curve; also: nearly all actives have a fitted effect of over 15% in size); details: ERR reporter cell line, ONE-Glo luciferase, 18 h; at 92.4 µM (top of the series)
# Procedure, shortened: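 Luminescence readout (ONE-Glo, 30 min RT) after 18 h compound exposure at 37 C of NTP-supplied ERR reporter cells; cells were plated 6 h before compound addition by pin tool.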
Compound,Potency [1],outcome [2],Potency [3],Potency [4],outcome [5],Potency [6],outcome [7],outcome [8],max response [9],Potency [10],Potency [11],outcome [12],Potency [13],Potency [14],outcome [15],Potency [16],Potency [17],Potency [18],Potency [19],"activity change, positive = activation [20]"
CC(C)(C)OOC(=O)c1ccccc1,inactive,inactive,inactive,inactive,inactive,inactive,inactive,inactive,-10.9% (inactive) and 1.81% (inactive),inactive,inactive,inactive,inactive,inactive,inactive,inactive,inactive,inactive,,
NCC(O)c1ccc(O)cc1 (stereo not drawn),inactive,inactive,inactive,inactive,inactive,inactive,inactive,inactive,-6.22% (inactive) and 3.7% (inactive),inactive,inactive,inactive,inactive,inactive,inactive,inactive,inactive,inactive,,
CCNc1nc(NC(C)C)nc(SC)n1,inactive,inactive,inactive,inactive,inactive,inactive,inactive,inactive,-1.45% (inactive),inactive,inactive,inactive,inactive,inactive,inactive,inactive,inactive,inactive,,
CCOP(=S)(OCC)Oc1cnc2ccccc2n1,inactive,inactive,inactive,inactive,inactive,inactive,inactive,inactive,0.949% (inactive),inactive,inactive,inactive,inactive,inactive,inactive,inactive,inactive,inactive,,
CC(C)OC(=O)Nc1cccc(Cl)c1,,inactive,inactive,inactive,inactive,inactive,inactive,inactive,-5.94% (inactive) and -18% (inactive),inactive,inactive,inactive,inactive,inactive,inactive,inactive,inactive,,inactive,3.6% (inactive)
COC(=O)c1ccccc1C(=O)OC,,inactive,inactive,inactive,inactive,inactive,inactive,inactive,-6.01% (inactive) and 4.81% (inactive),inactive,inactive,inactive,inactive,inactive,inactive,inactive,inactive,,inactive,-0.694% (inactive) and 10.9% (active)
